Laboratory results from the supplement of paper PMC8975748.
Where a name gives a salt, the structure may show the parent alone.

System: Saccharomyces cerevisiae BY4741 SeMeCo community
Experiment: z-score of subpopulation abundance vs DMSO median, subpopulation auxotrophic for HU; higher = larger share of this subpopulation than in DMSO controls
Details: 10 µM; 24 h; SM minimal medium; subpopulation (auxotrophy): HU
Procedure: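 Fluorescent four-plasmid SeMeCo (self-establishing metabolically cooperating S. cerevisiae BY4741 community; plasmids pH-mRuby2, pL-mWasabi, pU-eCFP, pM-TagRFP657) was grown 24 h in minimal SM medium with each Selleck FDA-approved drug at 10 µM in 384-well plates. Cells were fixed and imaged by high-content confocal microscopy. For each auxotrophic subpopulation (and the prototroph), a z-score gives the deviation from the DMSO vehicle-control population median.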

SMILES	z-score of subpopulation abundance
O=C(O[C@H]1C[C@H]2CC[C@@H](C1)[N+]21CCCC1)C(O)(c1ccccc1)c1ccccc1 [Trospium chloride]	0.09
CC(=O)OCC1=C(C(=O)O)N2C(=O)C(N)C2SC1 (centres undefined) [7-Aminocephalosporanic acid]	0.37
O=c1cccc2n1C[C@@H]1CNC[C@H]2C1 [Cytisine]	-0.56
CN1C(=O)COc2c(C(=O)NC3CN4CCC3CC4)cc(Cl)cc21 (centres undefined) [Azasetron HCl]	-0.34
CC1(C)SC2C(N)C(=O)N2C1C(=O)O (centres undefined) [6-Aminopenicillanic acid]	0.4
Nc1nc(N)nc(NC2CC2)n1 [Cyromazine]	0.05
CCN1CC2(OC(=O)c3ccccc3NC(C)=O)CCC(OC)C34C1C(CC23)C1(O)CC(OC)C2CC4C1(O)C2OC (centres undefined) [Lappaconitine]	0.26
NC(=O)CN1CCCC1=O [Piracetam]	0.46
CN(C)C(=O)Oc1cccc([N+](C)(C)C)c1 [Neostigmine Bromide]	-0.26
C=CN1CCCC1=O.II [Povidone iodine]	1.56
COc1ccc2c3c([nH]c2c1)C(C)=NCC3 [Harmaline]	-7.98
CC[N+](C)(CC)CCOC(=O)C(O)(c1ccccc1)c1ccccc1 [Methylbenactyzine Bromide]	-0.63
CN1c2ccccc2C(NCCCCCCC(=O)O)c2ccc(Cl)cc2S1(=O)=O (centres undefined) [Tianeptine sodium]	-1.1
C[N+]12CCC(CC1)C(OC(=O)C(O)(c1ccccc1)c1ccccc1)C2 (centres undefined) [Clidinium Bromide]	-0.29
C[C@@H]1O[C@@H](O[C@H]2C[C@@H](O)[C@]3(CO)[C@H]4[C@H](O)C[C@]5(C)[C@@H](C6=CC(=O)OC6)CC[C@]5(O)[C@@H]4CC[C@]3(O)C2)[C@H](O)[C@H](O)[C@H]1O [Ouabain]	-0.71
CN1[C@@H]2CC[C@H]1C[C@@H](OC(=O)[C@H](CO)c1ccccc1)C2 [Hyoscyamine]	-0.35
COc1ccc2c(c1)[C@]13CCCC[C@@H]1[C@H](C2)N(C)CC3 [Dextromethorphan hydrobromide hydrate]	-0.61

SMILES	z-score of subpopulation abundance
CC(C)N(CCC(C(N)=O)(c1ccccc1)c1ccccn1)C(C)C (centres undefined) [Disopyramide]	-0.45
NCCc1c[nH]c2ccc(O)cc12 [Serotonin HCl]	-0.18
CN(C)[C@@H]1C(=O)C(C(N)=O)=C(O)[C@@]2(O)C(=O)C3=C(O)c4c(O)ccc(Cl)c4[C@@](C)(O)[C@H]3C[C@@H]12 [Chlortetracycline HCl]	-0.42
C=C(C)[C@H]1Cc2c(ccc3c2O[C@@H]2COc4cc(OC)c(OC)cc4[C@@H]2C3=O)O1 [Rotenone (Barbasco)]	1.02
C[CH2][Hg][S]c1ccccc1C(=O)[O-].[Na+] [Thimerosal]	6.59
CN(C)[C@@H]1C(=O)C(C(N)=O)=C(O)[C@@]2(O)C(=O)C3=C(O)c4c(O)cccc4[C@@](C)(O)[C@H]3[C@H](O)[C@@H]12 [Oxytetracycline Dihydrate]	-0.06
CN1[C@@H]2C[C@@H](OC(=O)[C@H](CO)c3ccccc3)C[C@H]1[C@@H]1O[C@@H]12 [Scopolamine HBr]	-1.37
Oc1cc(Cl)ccc1Oc1ccc(Cl)cc1Cl [Triclosan]	0.43
CCOC(=O)Nc1ccc(NCc2ccc(F)cc2)cc1N [Retigabine 2HCl]	-0.49
C[N+]1(C)[C@@H]2C[C@@H](OC(=O)[C@H](CO)c3ccccc3)C[C@H]1[C@@H]1O[C@@H]12 [Methscopolamine]	0.7
Cn1cc(C2=C(c3cn(C4CCN(Cc5ccccn5)CC4)c4ccccc34)C(=O)NC2=O)c2ccccc21	-0.2
CCN(C)C(=O)Oc1cccc([C@H](C)N(C)C)c1 [Rivastigmine]	0.2
C#C[C@]1(O)C=C[C@H]2[C@@H]3CCC4=CC(=O)CC[C@@H]4[C@H]3CC[C@@]21CC [Gestodene]	-0.67
CCN(CC)CCOC(=O)C(O)(c1ccccc1)c1ccccc1 [Benactyzine hydrochloride]	1.62
CC(C)(O)C(Cl)(Cl)Cl [Chlorobutanol]	0.05
NCC(O)c1ccc(O)cc1 (racemic) [(+,-)-Octopamine HCl]	0.29
O=C(O[C@H]1C[N+]2(CCCOc3ccccc3)CCC1CC2)C(O)(c1cccs1)c1cccs1 [Aclidinium Bromide]	0.63
